Assay results from PubChem BioAssay.
“And” between values parts separate entries of the source, which are not always exact repeats. Equal entries are not always repeated.

Experiment: JC-1 mitochondrial signal, unstimulated HepG2 cells – cell-based, JC-1 fluorescence, 24 h, 100 nL compound, profiling panel (AID 1167); also: test concentration not given here
Settings: HepG2 mitochondrial potential, higher = more signal

| SMILES | z-score |
| --- | --- |
| CC(=O)OC[C@H]1O[C@H](C#CC(C)(C)C)C=C[C@@H]1OC(C)=O | -0.888 |
| COc1ccc(O[C@H]2C=C[C@@H](c3ccccc3)O[C@@H]2COC(=O)CCC(C)=NO[C@H](C)c2cn([C@H](CO)Cc3ccccc3)nn2)cc1 | -0.796 and -0.898 |
| CCCC[C@@H]1CN2[C@H](c3ccc(Br)cc3)[C@@H](C)CC[C@H]2C(=O)O1 | 0.134 and -1.42 |
| CC(CO)N1C(=O)[C@@H]2C3C(=O)OCCC=C[C@H]3OC23C=CCN(C(C)(C)C)C(=O)[C@@H]13 (stereo partly specified) | -0.985 and -1.27 |
| C=CCN(C(=O)C1N(CCOCCO)C(=O)C2C(C(=O)O)C3C=CC21O3)C(C)(C)C (stereo unspecified) | -0.58 and -0.767 |
| C[C@@H](ON=C1[C@H]2CCn3c(=O)n(-c4ccccc4)c(=O)n3[C@H]2[C@H](O)[C@@H]2O[C@H]12)c1cn([C@H](CO)Cc2ccccc2)nn1 | -0.998 |
| CO[C@H]1COC(=O)CC=C[C@H](C)[C@H](OC)COC(=O)[C@@H](C)COC(=O)CC=C[C@@H]1C | 0.152 and 1.09 |
| COC(=O)[C@H](C)NC(=O)CCC1CC(OC(=O)NCCc2ccc(F)cc2)CC2(CCCC(COC(=O)NCCCN3CCCC3=O)O2)O1 (stereo partly specified) | -0.197 |
| CCOC(=O)[C@@H]1CC2O[C@]23C[C@@H]1C(=O)N1CCC[C@@H]1[C@H]3O[Si](C)(C)C(C)(C)C (stereo partly specified) | -0.904 and -1.08 |
| C[C@@H]1CC[C@H]2C(=O)O[C@H](CN=[N+]=[N-])CN2[C@H]1c1ccc(Br)cc1 | -2.47 and 0.365 |
| O=c1n(-c2ccccc2)c(=O)n2n1CC[C@@H]1C(=NOC[C@@H](O)COCc3ccco3)[C@H]3O[C@H]3[C@@H](O)[C@@H]12 | -0.16 and -1.1 |
